Experimental findings from PubChem BioAssay (EPA / NIEHS) are described below.

Read-out in assay [1]: Tissue Factor, F3 (gene 2152)
Description: BSK_CASM3C_TissueFactor: BioMAP Diversity Plus: CASM3C Assay for Tissue Factor Biomarker Activity (AID 2283052).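 Also: cell surface tissue factor protein level read by ELISA.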 The note with it: primary human coronary artery smooth muscle cells; actives raise or lower the signal.

Read-out in assay [2]: Interferon-gamma inducible Protein 10 (IP10), CXCL10 (gene 3627)
Kind of assay: BSK_hDFCGF_IP10: BioMAP Diversity Plus: hDFCGF Assay for Interferon-gamma inducible Protein 10 (IP10) Biomarker Activity (AID 2283053). As to conditions: primary human foreskin fibroblasts; actives raise or lower the signal. A digest of the protocol:
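Cells: human dermal foreskin fibroblasts. Exposure: 24 h post-dosing. Detection: IP-10 ELISA, with values expressed against DMSO controls and fitted in both directions.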

Read-out in assay [3]: Urokinase-type plasminogen activator receptor (uPAR), PLAUR (gene 5329)
Description: BSK_CASM3C_uPAR: BioMAP Diversity Plus: CASM3C Assay for Urokinase-type plasminogen activator receptor (uPAR) Biomarker Activity (AID 2283054).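 Also: cell-surface uPAR protein level quantified by ELISA.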 The note with it: primary human coronary artery smooth muscle cells; actives raise or lower the signal.

Read-out in assay [4]: Vascular cell adhesion molecule 1 (VCAM1), VCAM1 (gene 7412)
Description: BSK_CASM3C_VCAM1: BioMAP Diversity Plus: CASM3C Assay for Vascular cell adhesion molecule 1 (VCAM1) Biomarker Activity (AID 2283055).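 Also: VCAM-1 protein level quantified by ELISA on the cells.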 As to conditions: primary human coronary artery smooth muscle cells; actives raise or lower the signal.

Read-out in assay [5]: Collagen III, COL3A1 (gene 1281)
Kind of assay: BSK_hDFCGF_CollagenIII: BioMAP Diversity Plus: hDFCGF Assay for Collagen III Biomarker Activity (AID 2283056). The note with it: primary human foreskin fibroblasts; actives raise or lower the signal. Summed up: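 Response relative to DMSO, fitted in both directions, reflects ELISA-measured collagen III in human primary skin fibroblasts 24 h after compound addition.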

Read-out in assay [6]: Epidermal growth factor receptor (EGFR), EGFR (gene 1956)
Kind of assay: BSK_hDFCGF_EGFR: BioMAP Diversity Plus: hDFCGF Assay for Epidermal growth factor receptor (EGFR) Biomarker Activity (AID 2283057). The note with it: primary human foreskin fibroblasts; actives raise or lower the signal. Summed up:
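Dosing human primary skin fibroblasts, then measuring surface EGFR by ELISA at 24 h, gives the endpoint; gains and losses relative to DMSO were fitted in both directions.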

Assay [7] can be described thus: BSK_hDFCGF_Proliferation: Cell Proliferation Assessment in the BioMAP Diversity Plus: hDFCGF Assay (AID 2283059).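 Also: curves fitted for both rise and fall of signal versus DMSO baseline.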 The note with it: primary human foreskin fibroblasts. A digest of the protocol:
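Sub-confluent human foreskin fibroblast cultures receive test chemical […]. Relative cell number is quantified by sulforhodamine B staining (0.1%, after 10% TCA fixation) at 560 nm, with bidirectional fitting referenced to DMSO.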

Read-out in assay [8]: Macrophage colony-stimulating factor (MCSF), CSF1 (gene 1435)
Description: BSK_hDFCGF_MCSF: BioMAP Diversity Plus: hDFCGF Assay for Macrophage colony-stimulating factor (MCSF) Biomarker Activity (AID 2283060). The note with it: primary human foreskin fibroblasts; actives raise or lower the signal. A digest of the protocol:
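fibroblasts (human foreskin, primary), 24 h post-dose; M-CSF by ELISA; bidirectional fit, DMSO = baseline.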

A short description of assay [9]: BSK_hDFCGF_SRB: Viability Assessment in the BioMAP Diversity Plus: hDFCGF Assay (AID 2283061).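 Also: cells exposed to compound for 24 h before the read.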 The note with it: primary human foreskin fibroblasts. Summed up: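 SRB-based viability read on primary human skin fibroblasts at 24 h: TCA fixation, 0.1% dye, 560 nm. Gain or loss of signal is fitted against the DMSO negative control.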
Read-out in assay [10]: TIMP metallopeptidase inhibitor 1 (TIMP1), TIMP1 (gene 7076)
Description: BSK_hDFCGF_TIMP1: BioMAP Diversity Plus: hDFCGF Assay for TIMP metallopeptidase inhibitor 1 (TIMP1) Biomarker Activity (AID 2283062). The note with it: primary human foreskin fibroblasts; actives raise or lower the signal. A digest of the protocol:
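Bidirectional curve fitting against DMSO baseline yielded this endpoint, based on ELISA detection of TIMP-1 in primary human foreskin fibroblasts exposed to compound for 24 h.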

Read-out in assay [11]: Monokine induced gamma interferon (MIG), CXCL9 (gene 4283)
Description: BSK_hDFCGF_MIG: BioMAP Diversity Plus: hDFCGF Assay for Monokine induced gamma interferon (MIG) Biomarker Activity (AID 2283063). The note with it: primary human foreskin fibroblasts; actives raise or lower the signal. Summed up: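 Endpoint derived by bidirectional fitting relative to DMSO; MIG quantified via ELISA in primary human foreskin fibroblasts harvested 24 h after dosing.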

Read-out in assay [12]: Matrix Metallopeptidase 1 (MMP1), MMP1 (gene 4312)
Kind of assay: BSK_hDFCGF_MMP1: BioMAP Diversity Plus: hDFCGF Assay for Matrix Metallopeptidase 1 (MMP1) Biomarker Activity (AID 2283064). As to conditions: primary human foreskin fibroblasts; actives raise or lower the signal. A digest of the protocol: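 ELISA read-out of MMP1 from human foreskin fibroblasts (primary skin cells), 24 h post-dose. Gain or loss of signal was fitted bidirectionally versus DMSO negative control; cytotoxicity was checked by SRB in parallel cultures.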

Read-out in assay [13]: Vascular cell adhesion molecule 1 (VCAM1), VCAM1 (gene 7412)
Kind of assay: BSK_hDFCGF_VCAM1: BioMAP Diversity Plus: hDFCGF Assay for Vascular cell adhesion molecule 1 (VCAM1) Biomarker Activity (AID 2283065). As to conditions: primary human foreskin fibroblasts; actives raise or lower the signal. Summed up: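 Measured after 24 h chemical treatment of primary human skin fibroblasts, VCAM-1 was detected by ELISA and concentration-response analysed in both directions versus DMSO vehicle.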

Read-out in assay [14]: Plasminogen activator inhibitor-1 (PAI1), SERPINE1 (gene 5054)
Description: BSK_hDFCGF_PAI1: BioMAP Diversity Plus: hDFCGF Assay for Plasminogen activator inhibitor-1 (PAI1) Biomarker Activity (AID 2283066). As to conditions: primary human foreskin fibroblasts; actives raise or lower the signal. A digest of the protocol: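 Fibroblasts from human foreskin were treated with test chemical. After 24 h, PAI-1 was measured by ELISA. Activity was fitted in both directions relative to DMSO.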

Read-out in assay [15]: Intercellular Adhesion Molecule 1 (ICAM1), ICAM1 (gene 3383)
Description: BSK_KF3CT_ICAM1: BioMAP Diversity Plus: KF3CT Assay for Intercellular Adhesion Molecule 1 (ICAM1) Biomarker Activity (AID 2283067). The note with it: primary human keratinocytes with fibroblasts; actives raise or lower the signal. Summed up:
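Bidirectional curve fitting against a DMSO baseline was applied to ICAM-1 ELISA signal from primary human skin co-cultures harvested 24 h after treatment, with SRB staining of parallel wells for overt cytotoxicity.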

Read-out in assay [16]: Interferon-gamma inducible Protein 10 (IP10), CXCL10 (gene 3627)
Kind of assay: BSK_KF3CT_IP10: BioMAP Diversity Plus: KF3CT Assay for Interferon-gamma inducible Protein 10 (IP10) Biomarker Activity (AID 2283068). The note with it: primary human keratinocytes with fibroblasts; actives raise or lower the signal. A digest of the protocol: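 ELISA read-out of IP-10 after 24 h chemical dosing of human skin primary co-culture (keratinocytes, foreskin fibroblasts). Gain or loss of signal relative to DMSO, bidirectional curve fit.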

Assay [17] is described as follows: BSK_KF3CT_SRB: Viability Assessment in the BioMAP Diversity Plus: KF3CT Assay (AID 2283069).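 Also: total protein by sulforhodamine B staining as a cytotoxicity measure; fitted for both signal gain and loss against DMSO baseline.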 As to conditions: primary human keratinocytes with fibroblasts. Summed up: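 SRB read-out at 560 nm (0.1% stain, TCA-fixed cells) gauges overt cytotoxicity in a human skin keratinocyte–fibroblast co-culture 24 h post-dosing. Signal change was fitted bidirectionally relative to DMSO control.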

Read-out in assay [18]: Interleukin-1 alpha (IL1a), IL1A (gene 3552)
Description: BSK_KF3CT_IL1a: BioMAP Diversity Plus: KF3CT Assay for Interleukin-1 alpha (IL1a) Biomarker Activity (AID 2283070). As to conditions: primary human keratinocytes with fibroblasts; actives raise or lower the signal. Summed up:
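Primary skin co-culture (keratinocytes, foreskin fibroblasts), 24 h exposure; ELISA for IL-1a; bidirectional curve fit vs DMSO.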

Read-out in assay [19]: TIMP metallopeptidase inhibitor 2 (TIMP2), TIMP2 (gene 7077)
Description: BSK_KF3CT_TIMP2: BioMAP Diversity Plus: KF3CT Assay for TIMP metallopeptidase inhibitor 2 (TIMP2) Biomarker Activity (AID 2283071). As to conditions: primary human keratinocytes with fibroblasts; actives raise or lower the signal. A digest of the protocol:
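Chemicals were dosed onto human skin primary co-cultures of keratinocytes and foreskin fibroblasts, and TIMP-2 was measured by ELISA after 24 hours. Activity in either direction was fitted relative to DMSO.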

Molecules are shown by their SMILES. The source made the active and inactive calls. The calls were made as follows: active = hit-call score of the fitted dose curve at least 0.9, where 1 is the maximum; inactive = score below 0.9.

By AC50 is commonly meant the concentration giving half of the maximal activity seen. Turning to `CCCCC(C#N)(Cn1cncn1)c1ccc(Cl)cc1` (centres undefined), the outcome in [1], in assay [2], in [4], in [5], in assay [6] and in assay [7] was inactive. The result in assay [8], in assay [9], in assay [10], in [11], in [12] and in assay [13] was inactive. Moreover, the result in [15], in [17], in assay [18] and in assay [19] was inactive. Moreover, the AC50 in assay [3] was 1.12 µM (active); in [14] it was 7.4 µM (active); in assay [16] it was 0.148 µM (active).
For the compound `Clc1cccc(C(Cl)(Cl)Cl)n1`, the result in assay [1], in assay [3], in assay [4], in [5], in [6] and in assay [7] was inactive. Also, the outcome in assay [8], in assay [9], in [10], in [11], in assay [12] and in assay [13] was inactive. Moreover, the result in assay [14], in [15], in assay [16], in assay [17], in assay [18] and in assay [19] was inactive. In assay [2], the AC50 is 29.8 µM (active).
Take `CNC(=O)N(C)c1nnc(C(C)(C)C)s1`: the result in assay [1], in assay [2], in assay [3], in [4], in assay [5] and in assay [6] was inactive. Moreover, the outcome in [7], in assay [8], in assay [9], in [10], in assay [11] and in assay [12] was inactive. Moreover, the result in [13], in assay [14], in assay [15], in assay [16], in assay [17] and in [18] was inactive. Also, in assay [19], the outcome was inactive.
In the case of `COP(=O)(OC)O/C(C)=C/C(=O)N(C)C`, the outcome in assay [1], in assay [2], in assay [3], in [4], in assay [5] and in [6] was inactive. The outcome in assay [7], in [8], in assay [9], in assay [10], in assay [11] and in assay [12] was inactive. Moreover, the outcome in assay [13], in assay [14], in assay [15], in [16], in assay [17] and in [18] was inactive. Further, the result in assay [19] was inactive.
In the case of `COCc1cnc(C2=NC(C)(C(C)C)C(=O)N2)c(C(=O)O)c1` (centres undefined), the outcome in [1], in assay [2], in assay [3], in assay [4], in [5] and in assay [6] was inactive. Further, the outcome in assay [7], in [8], in assay [9], in [10], in [11] and in [12] was inactive. Further, the outcome in assay [13], in [14], in assay [15], in [17], in assay [18] and in assay [19] was inactive. In addition, in assay [16], the AC50 was 12.3 µM (active).
As to `CS(=O)(=O)c1cc(C(F)(F)F)ccc1C(=O)c1cnoc1C1CC1`, the result in assay [1], in assay [2], in [3], in assay [4], in assay [5] and in assay [6] was inactive. The outcome in [7], in assay [8], in assay [9], in assay [10], in assay [11] and in assay [12] was inactive. In addition, the result in assay [13], in assay [14], in [15], in assay [16], in assay [17] and in assay [18] was inactive. Further, the outcome in [19] was inactive.
